Source: article PMC5540273 (PLoS ONE, 2017)

Experiments:
Conditions in all cases: concentration: 1 μM, replicates: in singlicate; n = 1
[1] = tested on: TYK2(JH2domain-pseudokinase)
TYRO3 = tested on: TYRO3
ULK1 = tested on: ULK1
ULK2 = tested on: ULK2
ULK3 = tested on: ULK3
VEGFR2 = tested on: T1, VEGFR2
T1 construct: gene KDR

VPS34 = tested on: T2, VPS34
T2 construct: gene PIK3C3

VRK2 = tested on: VRK2
WEE1 = tested on: WEE1
WEE2 = tested on: WEE2
WNK1 = tested on: WNK1
WNK2 = tested on: WNK2
WNK3 = tested on: WNK3
WNK4 = tested on: WNK4
YANK1 = tested on: T3, YANK1
T3 construct: gene STK32A

YANK2 = tested on: T4, YANK2
T4 construct: gene STK32B

YANK3 = tested on: T5, YANK3
T5 construct: gene STK32C

YES = tested on: T6, YES
T6 construct: gene YES1

YSK1 = tested on: T7, YSK1
T7 construct: gene STK25

YSK4 = tested on: T8, YSK4
T8 construct: gene MAP3K19
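Note: KINOMEscan kinase panel screen.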

| SMILES | %Inh [1] [%] | %Inh (TYRO3) [%] | %Inh (ULK1) [%] | %Inh (ULK2) [%] | %Inh (ULK3) [%] | %Inh (VEGFR2) [%] | %Inh (VPS34) [%] | %Inh (VRK2) [%] | %Inh (WEE1) [%] | %Inh (WEE2) [%] | %Inh (WNK1) [%] | %Inh (WNK2) [%] | %Inh (WNK3) [%] | %Inh (WNK4) [%] | %Inh (YANK1) [%] | %Inh (YANK2) [%] | %Inh (YANK3) [%] | %Inh (YES) [%] | %Inh (YSK1) [%] | %Inh (YSK4) [%] |
| --- | --- | --- | --- | --- | --- | --- | --- | --- | --- | --- | --- | --- | --- | --- | --- | --- | --- | --- | --- | --- |
| O=C(O)C(F)(F)F.O=C(O)C(F)(F)F.O=c1[nH]ccc2nc(N[C@@H]3CCCNC3)nc(Nc3ccc(S(=O)(=O)N4CCOCC4)cc3)c12 [GSK2177277] | 93.2 | 15 | 100 | 88 | 99.9 | 74 | 91.5 | 77 | 66 | 13 | 0 | 29 | 13 | 0 | 96.6 | 89 | 74 | 75 | 94.2 | 99.7 |
| CN(c1ccc(NC(=O)Nc2cc(C(F)(F)F)ccc2F)cc1)c1ccnc(Nc2ccc(S(N)(=O)=O)cc2)n1 [GW809893] | 12 | 77 | 17 | 3 | 76 | 88 | 4 | 0 | 0 | 11 | 6 | 0 | 0 | 0 | 17 | 0 | 17 | 80 | 100 | 99.1 |
| COc1ccc(-c2coc3ccc(-c4nnc(SCc5ccc(OC)c(C(F)(F)F)c5)o4)cc23)cc1 | 1 | 16 | 0 | 6 | 16 | 17 | 11 | 0 | 0 | 0 | 0 | 31 | 0 | 4 | 10 | 0 | 0 | 12 | 0 | 20 |
| COc1cc(Nc2nccc(-c3c(-c4cccc(NC(=O)c5c(F)cccc5F)c4)nn4ccccc34)n2)cc(OC)c1OC [GSK323521] | 0 | 0 | 0 | 0 | 18 | 0 | 12 | 0 | 0 | 6 | 27 | 59 | 54 | 19 | 11 | 0 | 14 | 8 | 3 | 93.6 |
| COc1cccc(C(=O)Nc2cccc(Oc3ccc4nc(NC(=O)C5CC5)cn4n3)c2)c1 | 0 | 47 | 0 | 0 | 11 | 99.9 | 22 | 0 | 0 | 20 | 0 | 0 | 0 | 0 | 0 | 0 | 0 | 92.7 | 0 | 100 |
| CNC(=O)c1ccccc1Nc1nc(Nc2ccc(N3CCOCC3)cc2)ncc1Cl.Cl [GSK1576028] | 99.7 | 85 | 99.6 | 81 | 99.8 | 90 | 0 | 21 | 99.7 | 100 | 12 | 5 | 39 | 0 | 58 | 30 | 24 | 98.7 | 68 | 99.9 |
| Fc1ccc(-c2ncn(C3CCNCC3)c2-c2ccnc(Oc3ccc(-c4ccccc4)cc3)n2)cc1 [SB-245391] | 84 | 0 | 54 | 26 | 46 | 12 | 30 | 41 | 0 | 58 | 42 | 0 | 32 | 0 | 90.8 | 85 | 86 | 0 | 18 | 47 |
| COC(=O)Nc1nc2cc(Oc3ccc(NC(=O)Nc4cc(C(F)(F)F)ccc4F)cn3)ccc2[nH]1.Cl.Cl [GW681170] | 12 | 0 | 0 | 0 | 13 | 55 | 8 | 22 | 7 | 0 | 6 | 8 | 22 | 39 | 9 | 16 | 0 | 24 | 0 | 87 |
| Nc1n[nH]c2cnc(-c3ccccc3)cc12 [SB-642124] | 85 | 9 | 50 | 22 | 35 | 0 | 0 | 35 | 19 | 0 | 8 | 2 | 33 | 38 | 12 | 0 | 17 | 24 | 1 | 95.9 |
| Oc1cc(Nc2ccnc3cc(I)ccc23)ccc1F [GW552771] | 25 | 54 | 9 | 0 | 29 | 31 | 0 | 36 | 0 | 0 | 1 | 4 | 34 | 35 | 10 | 22 | 31 | 26 | 0 | 79 |
